# Results taken from PubChem BioAssay (NCI).
# This is part of a sample that, as a whole, favours compounds with a hit. Of some 83,000 tested, about 20% had one in any assay.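 How to read the values: 0–100, growth inhibition (40 = 60% inhibited); 0, no net growth; -100 to 0, cell death (-40 = 40% of starting cells died; -100 = all dead).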 A number with no mark means an inactive call. Active and inactive are the calls of the source. Rule for the calls: active = growth percent below 10; inactive = the rest.
# Experiments:
# Experiment in all cases: NCI-60 one-dose screen, 48 h (100 = growth as untreated, 0 = no growth, -100 = all killed)
# NCI-H23 lung = details: 10 µM unless noted
# NCI-H226 lung = details: 10 µM unless noted
# NCI-H322M lung = details: 10 µM unless noted
# NCI-H460 lung = details: 10 µM unless noted
# HOP-92 NSCLC = details: 10 µM
# NCI-H522 lung = details: 10 µM
# A549/ATCC NSCLC = details: 10 µM unless noted
# 786-0 renal = details: 10 µM unless noted
# COLO 205 colon = details: 10 µM unless noted
# DU-145 prostate = details: 10 µM unless noted
# K-562 leukemia = details: 10 µM unless noted
# MALME-3M melanoma = details: 10 µM unless noted
# MDA-MB-231 breast = details: 10 µM unless noted
# RXF 393 renal = details: 10 µM unless noted
# SF-268 CNS = details: 10 µM unless noted
# SF-295 CNS = details: 10 µM unless noted
# SF-539 CNS = details: 10 µM unless noted
# UACC-257 melanoma = details: 10 µM unless noted
# M14 melanoma = details: 10 µM unless noted
Compound,growth (NCI-H23 lung),growth (NCI-H226 lung),growth (NCI-H322M lung),growth (NCI-H460 lung),growth (HOP-92 NSCLC),growth (NCI-H522 lung),growth (A549/ATCC NSCLC),growth (786-0 renal),growth (COLO 205 colon),growth (DU-145 prostate),growth (K-562 leukemia),growth (MALME-3M melanoma),growth (MDA-MB-231 breast),growth (RXF 393 renal),growth (SF-268 CNS),growth (SF-295 CNS),growth (SF-539 CNS),growth (UACC-257 melanoma),growth (M14 melanoma)
CCC(C)C1NC(=O)C(CCCCN)NC(=O)C(CCCCN)NC(=O)C(CC(C)C)NC(=O)C(CCCCN)NC(=O)C(C(C)CC)NC(=O)C(C(C)C)NC(=O)C(C(C)CC)NC(=O)C(CCCCN)NC(=O)C(CCCCN)NC(=O)C(C)NC(=O)C(CCCCN)NC(=O)C(CC(C)C)NC1=O (centres undefined),16.6%,46.8%,82%,14.8%,-9.52% (active),9.29% (active),20.2%,20.8%,-59.4% (active),25.5%,9.18% (active),9.48% (active),-0.123% (active),45.2%,19.5%,27.4%,67.5%,7.94% (active),22.2%
O=C(Nc1cccc2[nH]c(C(F)(F)F)nc12)c1ccc(F)cc1,83.7%,86.1%,101%,55%,-9.1% (active),51.3%,72.8%,91.9%,95.1%,88.3%,24.8%,74%,83.7%,88%,86.1%,86.6%,80%,89.7%,92%
O=C(Cc1ccccc1[N+](=O)[O-])c1ccc2c(c1)OCO2,99.3%,97.1%,103%,101%,82%,91.7%,98.1%,94.3%,116%,106%,94.1%,96.1%,109%,104%,94.1%,96.1%,101%,98.7%,103%
CCCCCCCCCCCCc1ccc([N+](CC)(CC)CC)cc1,17.6%,59.3%,88.5%,44%,40.9%,33.8%,61.1%,65.6%,20.3%,58.8%,16.3%,-11.1% (active),41.7%,45.8%,47.8%,48.9%,58.7%,13.6%,32.5%
COC(=O)c1ccc2[nH]c(O)c(C(=Nc3ccc(N(C)C(=O)CN4CCN(C)CC4)cc3)c3ccc4c(c3)OCO4)c2c1,5.66% (active),23.3%,21%,8.35% (active),36.9%,2.17% (active),5.98% (active),14.4%,-54.4% (active),7.84% (active),4.82% (active),-5.19% (active),12.5%,-56.9% (active),11.5%,27.5%,-19% (active),31.5%,10.5%
COC(=O)c1ccc2[nH]c(O)c(C(=Nc3ccc(N(C)C(=O)CN4CCN(C)CC4)cc3)c3ccc(C)cc3)c2c1,-9.95% (active),5.6% (active),19.8%,-43.1% (active),38.7%,-33.6% (active),-30.2% (active),-85.1% (active),-61.2% (active),-14.2% (active),-32.9% (active),-94.6% (active),-22.9% (active),-98.2% (active),5.16% (active),1.13% (active),-96.1% (active),-59.4% (active),-83.7% (active)
NC(=O)c1c(Nc2ccccc2)nn2cc(-c3nc4ccccc4s3)c(N)nc12,95.2%,85.5%,103%,98.6%,93.2%,91.4%,105%,109%,106%,107%,93.1%,96%,84.7%,102%,95.6%,98.7%,95.3%,118%,93.5%
O=C(CN1C(=O)NC(c2ccccc2)(c2ccccc2)C1=O)c1ccc(N2CCCC2)cc1,72.2%,90.7%,97.4%,103%,73.8%,64.5%,77.2%,99.6%,103%,107%,29.5%,72.1%,113%,81%,97.8%,72.1%,100%,85.8%,52.9%
O=C(N/N=C/c1ccccc1Cl)c1cccc2ccccc12,97.9%,99.7%,108%,98.9%,94.8%,84.5%,97.5%,105%,114%,115%,93.7%,97.9%,105%,110%,104%,99.7%,108%,111%,106%
C/C(=N\Nc1cccc(Cl)n1)c1ccccn1,16.8%,-3.86% (active),23.7%,5.39% (active),40.5%,24.6%,9.19% (active),8.33% (active),10.6%,23.3%,6.59% (active),21.6%,36.8%,24%,12.8%,0.34% (active),1.72% (active),2.3% (active),-23.8% (active)
COc1cc(-c2nc3c(c(C)nc4c3nnn4-c3ccccc3)c(=O)o2)cc(OC)c1OC,115%,104%,104%,115%,103%,103%,112%,104%,113%,111%,106%,104%,106%,108%,98.3%,104%,102%,119%,98.6%
Cc1ccc(C(C)C)c(OCc2ccc(C(=O)N/N=C/c3cccc(O)c3O)cc2)c1,25.9%,68.1%,43.1%,12.5%,37.9%,47.4%,52.9%,16%,16.3%,33.6%,4.92% (active),29.6%,41.1%,48.3%,25.6%,36.1%,26%,58.8%,18.1%
CCN(CC)CCCC(C)Nc1c(C)cnc2cc(Cl)c(C)cc12 (centres undefined),91.9%,96.2%,87.6%,90.2%,70.4%,82.3%,103%,64.7%,72.2%,91.7%,3.57% (active),110%,73.5%,69.3%,87.6%,84.8%,72.3%,112%,7.11% (active)
CC/C(=N\Nc1nc2ccccc2n1C)c1ccccn1,7.14% (active),-0.758% (active),21%,1.28% (active),29.2%,18.7%,2.95% (active),2.44% (active),21.9%,11.8%,8.28% (active),9.46% (active),20.8%,2.73% (active),3.39% (active),-19.8% (active),-6.18% (active),-0.857% (active),-19% (active)
CCN(CC)CCCNc1c2ccc(Cl)cc2nc2ccc(OC)cc12,-34.9% (active),-6.37% (active),-18.9% (active),1.68% (active),-27.8% (active),-52% (active),-32.4% (active),9.99% (active),-72.3% (active),5.08% (active),-21.9% (active),-59.7% (active),-39.5% (active),-57.9% (active),-10.1% (active),-21.7% (active),-65.7% (active),33.4%,-79% (active)
O=C1N/C(=N\c2nnc(-c3ccc(O)cc3)s2)S/C1=C\c1ccccc1O,95.2%,99.6%,91.9%,102%,81.7%,93.6%,103%,97.5%,114%,95.2%,103%,82.8%,99.4%,113%,90.7%,94%,101%,102%,91.1%
